Molecules are shown by their SMILES. Calls of active or inactive are those of the source.

Assay [1] has as its system Plasmodium falciparum Sir2 (PF13_0152, Sir2A). In words: Plasmodium falciparum Sir2A binding compounds – biochemical, small-molecule microarray, 635 nm fluorescence, primary screen (AID 1098).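 Note: score merges spot fluorescence intensity with its signal-to-noise ratio.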 Particulars: fluorescence 635 nm, higher = more signal.
Assay [2] can be described thus: probe aDKK1 binding to arrayed compounds – biochemical, biotinylated probe, 635/667 nm fluorescence, primary screen (AID 1099).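 Note: score merges 667nm spot fluorescence with signal to noise across triplicate slides.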 Particulars: small-molecule microarray, higher = more signal.
The nature of assay [3]: probe aCHRDL2 binding to arrayed compounds – biochemical, biotinylated probe, 635/667 nm fluorescence, primary screen (AID 1100). Particulars: small-molecule microarray, higher = more signal.
Assay [4] can be described thus: change in splice reporter luminescence, either direction, cell-based, HEK293, spliceosome inhibition project, primary screen (AID 1101).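 Note: HEK293 cells carrying a splicing-competent luciferase reporter gene; test concentration not given here.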 Particulars: HEK293 splicing luciferase reporter, 24 h, higher = more signal, called active from +8 up or from −8 down.
In assay [5] the target is Fibroblast growth factor 10 (Homo sapiens) (UniProt O15520). In words: compounds binding fibroblast growth factor 10 – biochemical, small-molecule microarray, 635 nm fluorescence, primary screen (AID 1102). Particulars: FGF10 binding, fluorescence 635 nm, higher = more signal.
Fibroblast growth factor 10 (Homo sapiens), sequence (O15520 whole entry, looked up): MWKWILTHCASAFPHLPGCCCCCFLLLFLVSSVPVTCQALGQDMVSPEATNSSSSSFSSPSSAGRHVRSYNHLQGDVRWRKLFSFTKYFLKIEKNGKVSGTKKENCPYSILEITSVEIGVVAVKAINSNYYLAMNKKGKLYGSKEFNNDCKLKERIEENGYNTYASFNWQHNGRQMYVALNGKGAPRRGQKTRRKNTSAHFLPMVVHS
Assay [6] concerns glycogen synthase kinase-3 (GSK3A per assay name; protocol says GSK3B). In words: compounds binding glycogen synthase kinase-3 – biochemical, small-molecule microarray, 635 nm fluorescence, GSK3A, primary screen (AID 1103). Note: the record names both GSK3A and GSK3B. Particulars: fluorescence 635 nm, higher = more signal.
For assay [7], the target named is Epidermal growth factor receptor (Homo sapiens) (UniProt P00533). In words: compounds binding epidermal growth factor receptor – biochemical, small-molecule microarray, 635 nm fluorescence, primary screen (AID 1104).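 Note: score merges 667 nm emission intensity with spot signal to noise over triplicate slides.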 Particulars: EGFR binding, higher = more signal.
Epidermal growth factor receptor (Homo sapiens), sequence (P00533 whole entry, looked up): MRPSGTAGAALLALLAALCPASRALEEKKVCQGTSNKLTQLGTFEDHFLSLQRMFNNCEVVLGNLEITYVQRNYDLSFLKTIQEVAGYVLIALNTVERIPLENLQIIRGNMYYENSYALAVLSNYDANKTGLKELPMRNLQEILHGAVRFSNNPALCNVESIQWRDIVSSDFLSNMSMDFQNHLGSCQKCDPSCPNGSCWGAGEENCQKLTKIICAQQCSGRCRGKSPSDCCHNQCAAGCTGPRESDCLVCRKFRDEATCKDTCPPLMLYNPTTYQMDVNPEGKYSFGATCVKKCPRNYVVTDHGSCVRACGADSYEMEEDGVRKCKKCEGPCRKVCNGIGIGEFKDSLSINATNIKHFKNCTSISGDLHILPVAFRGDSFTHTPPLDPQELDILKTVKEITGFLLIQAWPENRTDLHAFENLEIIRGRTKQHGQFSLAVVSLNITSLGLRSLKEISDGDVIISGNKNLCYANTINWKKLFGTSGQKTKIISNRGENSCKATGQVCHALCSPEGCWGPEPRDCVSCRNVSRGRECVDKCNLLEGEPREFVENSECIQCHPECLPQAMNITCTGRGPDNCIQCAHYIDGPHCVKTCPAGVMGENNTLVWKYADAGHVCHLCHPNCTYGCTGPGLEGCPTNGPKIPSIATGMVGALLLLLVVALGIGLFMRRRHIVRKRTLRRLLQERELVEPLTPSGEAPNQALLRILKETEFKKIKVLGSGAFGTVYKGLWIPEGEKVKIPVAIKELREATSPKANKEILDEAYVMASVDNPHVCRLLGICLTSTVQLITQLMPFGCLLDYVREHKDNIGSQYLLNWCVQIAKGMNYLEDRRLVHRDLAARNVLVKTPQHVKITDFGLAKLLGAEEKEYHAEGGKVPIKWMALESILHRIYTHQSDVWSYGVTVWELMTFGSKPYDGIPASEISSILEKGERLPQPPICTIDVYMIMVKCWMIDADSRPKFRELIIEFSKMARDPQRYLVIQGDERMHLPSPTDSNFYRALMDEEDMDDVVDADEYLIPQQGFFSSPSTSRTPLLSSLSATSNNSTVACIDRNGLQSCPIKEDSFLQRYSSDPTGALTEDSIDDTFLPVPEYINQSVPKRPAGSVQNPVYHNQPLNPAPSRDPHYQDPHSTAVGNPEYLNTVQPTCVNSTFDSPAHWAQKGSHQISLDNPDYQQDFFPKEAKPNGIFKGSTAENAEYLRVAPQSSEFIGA
Assay [8] addresses Follistatin-related protein 3 (Homo sapiens) (UniProt O95633). The assay is described as follows: compounds binding follistatin-related protein 3 – biochemical, small-molecule microarray, 635 nm fluorescence, primary screen (AID 1105).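 Note: score merges emission near 667 nm and signal to noise per printed spot across three slides.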 Particulars: FSTL3 binding, higher = more signal.
Assay [9] deals with Dickkopf-related protein 1 (Homo sapiens) (UniProt O94907). The assay is described as follows: small molecules binding DKK1 protein – biochemical, small-molecule microarray, 635 nm fluorescence scan, primary screen (AID 1106).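 Note: score merges emission near 667 nm with signal to noise over three replicate slides.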 Particulars: higher = more signal.
Dickkopf-related protein 1 (Homo sapiens), sequence (O94907 whole entry, looked up): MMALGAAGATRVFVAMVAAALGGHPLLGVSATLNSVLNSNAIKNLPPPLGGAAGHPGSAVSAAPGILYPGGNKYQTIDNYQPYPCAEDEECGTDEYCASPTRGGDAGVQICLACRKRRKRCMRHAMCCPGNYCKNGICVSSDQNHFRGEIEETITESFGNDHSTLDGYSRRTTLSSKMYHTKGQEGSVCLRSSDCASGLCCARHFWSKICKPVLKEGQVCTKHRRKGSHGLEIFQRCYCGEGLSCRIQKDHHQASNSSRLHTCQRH
Assay [10] has as its system Inhibin beta A chain (activin A). The assay is described as follows: small molecules binding activin A – biochemical, small-molecule microarray, 635 nm fluorescence scan, primary screen (AID 1107).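 Note: mouse activin A protein probed at 4.33 µg/mL on printed slides; score merges bound-protein fluorescence near 667 nm with spot signal-to-noise.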 Particulars: INHBA, higher = more signal.
The test system of assay [11] is Human papillomavirus type 1a protein E7 (residues 44-93). In words: small molecules binding HPV E7 44-93 – biochemical, small-molecule microarray, residues 44-93, 635 nm fluorescence, primary screen (AID 1108).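 Note: E7 fragment applied at 1 µg/mL in TBST for 1 h at 4 C; score combines spot fluorescence with its signal to noise ratio.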 Particulars: fluorescence 635 nm, higher = more signal.
A short description of assay [12]: hepatitis C replication reporter changes, two-sided – Huh7 cells, luciferase reporter, HCV replication inhibitor project, primary screen (AID 1109).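 Note: huh7 hepatoma cells harbouring a luciferase neomycin HCV replicon reporter; luciferase luminescence as measure of HCV replicon replication; test concentration not given here.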 Particulars: Huh7 HCV replicon luciferase reporter, 48 h; higher = more signal.
Assay [13] addresses Left-right determination factor 2 (Homo sapiens) (UniProt O00292). In words: small molecules binding LEFTY2 protein – biochemical, small-molecule microarray, 635 nm fluorescence scan, primary screen (AID 1110). Particulars: higher = more signal.
Assay [14] concerns the target Calmodulin-1 (Homo sapiens) (UniProt P0DP23). In words: small molecules binding calmodulin-1 with EGTA – biochemical, small-molecule microarray, Cy5-labelled CALM1, profiling panel (AID 1111).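 Note: labelled calmodulin applied in Tris saline Tween buffer holding calcium plus EGTA and DTT.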 Particulars: Cy5-CALM1 binding fluorescence, higher = more signal.
For assay [15] the target is unchanged. The assay is described as follows: small molecules binding Ca-loaded calmodulin-1 – biochemical, small-molecule microarray, Cy5-labelled CALM1, plus calcium, artefact control for SMM control-protein annotation, profiling panel (AID 1112).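 Note: score merges spot fluorescence with signal to noise from triplicate slides.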 Particulars: Cy5-CALM1 binding fluorescence, higher = more signal.
Assay [16] in a line: probe aWnt5a binding to arrayed compounds – biochemical, biotinylated probe, 635/667 nm fluorescence, primary screen (AID 1113).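 Note: score merges 667 nm fluorescence intensity with signal-to-noise per printed feature.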 Particulars: small-molecule microarray, higher = more signal.
The nature of assay [17]: probe aShh binding to arrayed compounds – biochemical, biotinylated probe, 635/667 nm fluorescence, primary screen (AID 1114).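 Note: probe is biotin-labelled aShh protein from a stem cell growth factor screen; measures binding of labelled protein to compounds printed on the slide; score merges feature fluorescence at 667 nm with signal-to-noise.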 Particulars: small-molecule microarray, higher = more signal.
A short description of assay [18]: probe aNog binding to arrayed compounds – biochemical, biotinylated probe, 635/667 nm fluorescence, primary screen (AID 1115).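 Note: probe is biotinylated aNog protein used at 0.15 µg/mL for 1 h at 4 C; z-score combines 667 nm fluorescence of each spot with its signal to noise.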 Particulars: small-molecule microarray, higher = more signal.
Assay [19] addresses Torsin-1A-interacting protein 1 (Homo sapiens) (UniProt Q5JTV8). In words: compound microarray binding of lysate hLAP1 – cell lysate, small-molecule microarray, COS7 lysate, 635/667 nm fluorescence, primary screen (AID 1116). Particulars: 635 nm fluorescence, higher = more signal.
In assay [20] the target is Alpha-bungarotoxin (Bungarus multicinctus) (UniProt P60615). The assay is described as follows: compounds binding labelled alpha-BTX control protein – biochemical, small-molecule microarray, Alexa647 label, 635/667 nm fluorescence, artefact control for SMM control protein annotation, profiling panel (AID 1117). Particulars: alpha-BTX-A647 binding fluorescence, higher = more signal.
Alpha-bungarotoxin (Bungarus multicinctus), sequence (P60615 whole entry, looked up): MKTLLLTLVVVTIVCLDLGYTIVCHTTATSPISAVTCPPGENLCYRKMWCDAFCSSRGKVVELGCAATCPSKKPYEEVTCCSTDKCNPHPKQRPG

Torsin-1A-interacting protein 1 (Homo sapiens), sequence (Q5JTV8 whole entry, looked up): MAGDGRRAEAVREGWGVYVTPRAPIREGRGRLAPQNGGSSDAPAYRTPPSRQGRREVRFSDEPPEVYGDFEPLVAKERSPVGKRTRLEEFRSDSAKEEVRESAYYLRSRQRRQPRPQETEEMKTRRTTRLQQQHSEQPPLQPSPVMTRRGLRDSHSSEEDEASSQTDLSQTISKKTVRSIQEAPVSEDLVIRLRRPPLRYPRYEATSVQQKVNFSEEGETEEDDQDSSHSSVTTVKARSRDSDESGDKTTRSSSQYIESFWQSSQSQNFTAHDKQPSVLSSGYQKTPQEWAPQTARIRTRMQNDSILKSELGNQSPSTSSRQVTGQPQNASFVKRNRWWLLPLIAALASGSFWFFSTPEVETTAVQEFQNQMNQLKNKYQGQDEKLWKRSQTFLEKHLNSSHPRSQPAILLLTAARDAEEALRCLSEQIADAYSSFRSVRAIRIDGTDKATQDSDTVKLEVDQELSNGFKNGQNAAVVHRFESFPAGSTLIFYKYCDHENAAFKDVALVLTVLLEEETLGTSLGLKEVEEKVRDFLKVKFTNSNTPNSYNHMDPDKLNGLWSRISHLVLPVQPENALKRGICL
Follistatin-related protein 3 (Homo sapiens), sequence (O95633 whole entry, looked up): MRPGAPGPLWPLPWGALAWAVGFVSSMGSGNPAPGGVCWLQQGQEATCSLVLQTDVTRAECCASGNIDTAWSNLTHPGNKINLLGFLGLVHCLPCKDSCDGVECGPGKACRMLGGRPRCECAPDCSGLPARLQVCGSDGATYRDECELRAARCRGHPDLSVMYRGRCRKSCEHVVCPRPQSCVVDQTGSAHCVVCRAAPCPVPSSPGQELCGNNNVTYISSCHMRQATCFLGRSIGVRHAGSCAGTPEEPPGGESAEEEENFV
Left-right determination factor 2 (Homo sapiens), sequence (O00292 whole entry, looked up): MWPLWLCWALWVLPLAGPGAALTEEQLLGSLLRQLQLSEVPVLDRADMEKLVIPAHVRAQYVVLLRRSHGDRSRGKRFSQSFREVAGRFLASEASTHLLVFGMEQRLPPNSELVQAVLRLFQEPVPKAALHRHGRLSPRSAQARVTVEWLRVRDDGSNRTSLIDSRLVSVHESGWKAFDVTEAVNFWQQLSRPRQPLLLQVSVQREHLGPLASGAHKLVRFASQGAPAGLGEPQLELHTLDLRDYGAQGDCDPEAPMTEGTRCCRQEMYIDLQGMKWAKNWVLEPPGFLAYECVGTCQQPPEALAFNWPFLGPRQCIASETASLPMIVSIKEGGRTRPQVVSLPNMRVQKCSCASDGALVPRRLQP

For `COc1ccc(C#Cc2ccc3c(c2)[C@]2(C(=O)N3)[C@H](C(=O)O)[C@H]3C(=O)O[C@H](c4ccccc4)[C@H](c4ccccc4)N3[C@@H]2c2ccccc2OCCO)cc1`, the composite z-score in assay [1] is 1.54; in assay [2], -0.161; in [3] it was -0.126; in assay [5] it was 1.16; in assay [6] it was 1.31; in [7], 0.481. Further, the composite z-score in assay [8] is 0.509; in [9] it was 0.301; in assay [10], -0.658; in [11], 0.263; in assay [13], 0.694; in assay [14], 1.04. Moreover, the composite z-score was 0.604 in assay [15]; -0.235 in [16]; 0.0777 in assay [17]; 0.279 in assay [18]; 0.835 in assay [19]; 2.21 in assay [20]. For the same compound, the z-score in assay [4] is -2.14 (inactive); in assay [12], -2.19.

For the compound `Cc1ccccc1C(O)C1C=CC2C(=O)N(c3ccccc3)C(=O)C2N1Nc1ccccc1` (stereo not given), the composite z-score was determined as 1.37 in assay [1]; 1.01 in [2]; 1.25 in assay [3]; 0.96 in [5]; 0.65 in assay [6]; 0.0981 in [7]. For the same compound, the composite z-score in [8] stood at 1.17; in [9] it was 0.0843; in assay [10] it was 1.45; in assay [11] it was 0.0932; in [13] it was 0.256; in assay [14] it was 2.12. Moreover, the composite z-score in assay [15] came to 0.585; in assay [16], 0.0437; in [17], 0.108; in [18], 0.189; in assay [19], 1.54; in assay [20], 1.1. Further, the z-score in assay [4] was -0.00177 (inactive); in assay [12] it was 1.31.

For the compound `CC(C)C[C@@H]1NC(=O)[C@@H]2C[C@H](C(=O)NCCCCCCNC(=O)CS)[C@H](c3cccc(OCCO)c3)N2C1=O`, the composite z-score was 1.65 in assay [1]; -0.0594 in assay [2]; 0.237 in [3]; 1.31 in [5]; 1.29 in [6]; 0.876 in assay [7]. The composite z-score came to 1.52 in [8]; 1.4 in assay [9]; 0.626 in assay [10]; 1.47 in [11]; 0.622 in assay [13]; 1.03 in assay [14]. Also, the composite z-score is 0.264 in assay [15]; 0.0375 in assay [16]; 0.0611 in assay [17]; -0.0172 in assay [18]; 1.06 in assay [19]; 2.02 in assay [20]. In addition, the z-score in assay [4] is -0.356 (inactive); in assay [12], -0.319.

Consider `C=C(CCCC)/C(=C/C[C@@H](OC(C)=O)c1ccc(CO)o1)c1cnc2ccccc2c1`, for which the composite z-score in assay [1] is 1.08; in [2] it was -0.282; in assay [3], -0.428; in assay [5], 1.46; in assay [6], 1.3; in assay [7] it was 0.533. Further, the composite z-score is 1.4 in assay [8]; 0.768 in [9]; 1.05 in [10]; 1.42 in assay [11]; 0.735 in assay [13]; 0.626 in assay [14]. Also, the composite z-score in assay [15] was -0.764; in assay [16] it was -0.0704; in assay [17] it was 0.147; in assay [18] it was -0.0719; in [19], 1.69; in assay [20], 1.15. Also, the z-score in assay [4] was 0.179 (inactive); in assay [12] it was -0.756.

For the compound `C=CCNC(=O)[C@H]1[C@@H]2C(=O)O[C@@H](c3ccccc3)[C@@H](c3ccccc3)N2[C@@H](c2ccc(OCCO)cc2)[C@]12C(=O)Nc1ccccc12`, the composite z-score is 1.39 in [1]; -0.106 in [2]; 0.747 in assay [3]; -0.0719 in [5]; 0.164 in assay [6]; -0.129 in [7]. Further, the composite z-score in [8] was 0.227; in assay [9], -0.939; in [10], -0.329; in [11] it was 1.39; in assay [13], -0.514; in assay [14], 1.85. Also, the composite z-score was 0.345 in [15]; -0.0405 in [16]; -0.0505 in assay [17]; 0.666 in [18]; 1.87 in assay [19]; 1.4 in [20]. In addition, the z-score was -0.152 (inactive) in assay [4] and -1.4 in assay [12].

The values are drawn from PubChem BioAssay.
